Assay outcomes from PubChem BioAssay.
Hits are enriched below; roughly 5.8% of the tested compounds scored in any of these assays.
MCF10A rerep: A quantitative high throughput screen for small molecules that induce DNA re-replication in MCF 10a normal breast cells. MCF 10A DNA re-replication, Hoechst nuclear intensity, 48 h. Potency, µM (titrated, usually from 46.1 µM), for inactives: at the highest dose activity, positive = re-replication, hits mostly activators. 350,000 compounds, 2.9% hits; also: % of control where 0% means no effect; nearly all actives have a fitted effect of over 50% in size
PINK1 modulator: A Quantitative High throughput Screen to Identify Chemical Modulators of PINK1 Expression; 410,000 compounds, 0.2% hits; Potency, µM (top dose mostly 76.6 µM), without a hit: at the top dose activation (PINK1 increase), hits mostly activators; AID 624263, 2012; PINK1 immunofluorescence, high-content cytometry, 24 h; active = well fitted activation curve with a large enough effect; inconclusive = small, poorly fitted or top-dose-only effect; cell line not stated here; also: % of control where 0% means no effect; nearly all actives have a fitted effect of over 65% in size
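Measures PINK1 amount and localization on or inside mitochondria by immunofluorescence. Stable cells get compounds at 5 concentrations for 24 hours before fixation and staining; CCCP controls included.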
KB-V1 cytotox: qHTS assay for MDR1-selective chemotherapeutics: Primary screen using the drug-selected MDR subline cells KB-V1. KB-V1 MDR cells viability, CellTiter-Glo, 72 h. Potency, µM (titrated, usually from 46.1 µM), most hits filed as cytotoxic. 400,000 compounds, 3.4% hits. AID 1347076, 2019; also: % is scaled to controls: 0 for no effect and ±100 for the full control effect; nearly all actives have a fitted effect of over 60% in size
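In this primary screen, KB-V1 cells overexpressing P-gp are incubated with library compounds (lowest to highest concentration) for 72 h at 37 degrees C before a luminescent ATP viability read.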
SW480 rerep: A quantitative high throughput screen for small molecules that induce DNA re-replication in SW480 colon adenocarcinoma cells; SW480 DNA re-replication, Hoechst DNA content imaging, 48 h; Potency, µM (highest dose often 46.1 µM), for the others: top-dose re-replication activation, usual class: activators; 340,000 compounds, 1.8% hits; AID 624297, 2012; also: % of control where 0% means no effect; nearly all actives have a fitted effect of over 55% in size
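Cells (250 per well) received 23 nL compound or DMSO by pin tool and were kept 48 hr at 37 C, 5% CO2. Nuclei were then stained with Hoechst for 40 min and scanned for DNA content.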
KB-3-1 cytotox: qHTS assay for MDR1-selective chemotherapeutics: Primary screen using the parental adenocarcinoma cell KB-3-1. KB-3-1 viability, CellTiter-Glo ATP luminescence, 72 h. Potency, µM (doses to about 46.1 µM), actives largely listed as cytotoxic. 400,000 compounds, 1.4% hits; also: % is scaled to controls: 0 for no effect and ±100 for the full control effect; nearly all actives have a fitted effect of over 60% in size
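Using CellTiter-Glo luminescence, growth of non-resistant KB-3-1 adenocarcinoma cells is assessed 72 h after pin-tool compound addition at 37 °C. Normalized responses across the concentration series yield fitted curves.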
12-LOX inh: Primary qHTS assay for inhibitors of human arachidonate 12S-lipoxygenase (ALOX12): Round 2 | Polyunsaturated fatty acid lipoxygenase ALOX12 (Homo sapiens), P18054 | purified 12hLO, xylenol orange hydroperoxide absorbance | Potency, µM (titrated, usually from 108 µM), inactives show at the highest dose activity change, negative = inhibition, most hits filed as inhibitors | 580,000 compounds, 1.1% hits | AID 1671190, 2021; also: % is scaled to controls: 0 for no effect and ±100 for the full control effect
Target sequence (P18054 whole entry, looked up): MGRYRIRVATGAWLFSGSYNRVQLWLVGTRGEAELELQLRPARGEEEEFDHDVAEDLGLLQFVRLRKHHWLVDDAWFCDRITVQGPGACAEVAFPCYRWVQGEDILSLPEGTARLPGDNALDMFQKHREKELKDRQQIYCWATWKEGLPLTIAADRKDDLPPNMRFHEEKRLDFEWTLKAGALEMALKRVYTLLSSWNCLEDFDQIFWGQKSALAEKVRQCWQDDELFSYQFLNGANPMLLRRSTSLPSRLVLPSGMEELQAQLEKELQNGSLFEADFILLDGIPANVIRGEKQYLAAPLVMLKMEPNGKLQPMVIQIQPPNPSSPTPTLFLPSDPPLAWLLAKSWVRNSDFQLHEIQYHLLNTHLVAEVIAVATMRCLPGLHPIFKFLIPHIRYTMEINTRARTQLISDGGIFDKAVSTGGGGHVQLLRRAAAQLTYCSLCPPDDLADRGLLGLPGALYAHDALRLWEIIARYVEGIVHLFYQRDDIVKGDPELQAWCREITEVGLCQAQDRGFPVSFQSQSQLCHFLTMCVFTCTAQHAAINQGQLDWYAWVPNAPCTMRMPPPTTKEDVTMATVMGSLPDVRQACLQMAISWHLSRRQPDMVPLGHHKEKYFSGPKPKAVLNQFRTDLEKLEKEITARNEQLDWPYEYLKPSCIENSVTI
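Hydroperoxide product was detected by ferrous iron/xylenol orange as the 573 to 405 nm absorbance ratio. Arachidonic acid at 40 uM (final) was turned over for 30 min at room temperature by 150 nM human 12hLO, pH 7.0 Hepes buffer, after 15 min compound preincubation.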
Numbers without * were called inactive; i = inactive; ? = inconclusive; / = no result shown; ! = not confirmed by another sample; [ ] = another dose, or the depositor's remark. Unless noted, calls follow the shape of the dose curve; as a rule, active = well fitted curve in the direction sought with a large enough effect; inconclusive = small, poorly fitted or top-dose-only effect, or another doubt; inactive = no such curve, though single readings can be large; an effect the other way counts as inactive or inconclusive. Potency is read from the fitted curve at half-maximal effect.

SMILES | MCF10A rerep | PINK1 modulator | KB-V1 cytotox | SW480 rerep | KB-3-1 cytotox | 12-LOX inh
O=[N+]([O-])c1ccc(Nc2c3ccccc3nc3ccccc23)cc1 | 5.5% | ? | i | 2.6% | i | ?
C=C(C)CNC(=S)NNC(=O)CCn1c2ccc(Cl)cc2c2cc(Cl)ccc21 | ? | 0.4% | ? | ? | ? | 31.6µM*
COc1cc([C@@H]2c3cc4c(cc3[C@@H](O)[C@H]3COC(=O)[C@H]23)OCO4)cc(OC)c1O[Si](C)(C)C(C)(C)C | ? | -2.2% | ? | -7.3% | 5.8µM* | -2.7%
CCCNC(=O)c1ccc2nc(-c3ccc(C)cc3)cc(OCC)c2c1 | / | / | / | / | / | 20.9%
N=c1n(CCN2CCCC2)c2ccccc2n1CC(O)c1ccc(Cl)c(Cl)c1 (stereo unspecified) | 23.1µM* | -1.5% | i | ? | i | ?
CCN(CC)S(=O)(=O)c1ccc2c(c1)c(=O)c(C(=O)NCCCN(C)c1ccccc1)cn2C | 0.8% | 10.0% | i | 1.4% | i | -26.1%
Cc1ccc(C(=O)O)cc1NC(=S)NC(=O)c1ccc(COc2ccccc2)cc1 | ? | 0.1% | i | -39.3% | i | 2.82µM*
COc1ccc2c(c1)C(=O)CC(c1ccc3c(c1)OCCO3)O2 (stereo unspecified) | -6.8% | 3.0% | i | 0.2% | i | 11.8%
COc1c(C)cc(C(O)c2ncc(-c3cccc4ccccc34)[nH]2)cc1C (stereo unspecified) | / | 3.6% | i | / | ? | -0.8%
Cc1ccc(-n2nc3ccc(NC(=O)c4ccco4)cc3n2)cc1 | 11.0% | 2.4% | i | 0.6% | i | 0.0%
CNC(C)c1cccs1 (stereo unspecified) | / | / | / | / | / | -22.5%
CCOC(=O)C/C(=N\Nc1ncnc2ccccc12)c1ccccc1 | 28.1% | -0.3% | 16.4µM* | -3.7% | i | 1.8%
O=C1[C@@H](Oc2ccccc2)[C@@H](c2ccncc2)N1c1ccncc1 | 0.184µM* | 1.9% | i | -61.8% | i | 9.5%
O=C(CN1C(=O)COc2ccccc21)N(Cc1ccccc1)Cc1ccccn1 | -3.4% | -1.6%[38.3 µM] | 14.6µM* | 1.0% | i | 17.4%
CCOC(=O)CSc1nc(-c2ccc3c(c2)OCO3)ccc1C#N | 16.4µM* | 13.0% | ? | 2.3% | i | 0.0%
Cc1cccc(C(=O)NC(=S)NNC(=O)COc2ccc(Cl)cc2)c1 | 22.2% | 21.3% | ? | ? | i | 35.5µM*
O=C(Nc1cccc(S(=O)(=O)Nc2ccc(Cl)cc2)c1)c1ccc(Cl)nc1 | 4.8% | ? | i | -5.1% | ? | ?
COc1ccc(N/N=C(/C(C)=O)N2CCCc3ccccc32)cc1 | 16.4% | 5.3% | i | -10.2% | 20.6µM* | -45.2%
COc1cc(OC)c(C(=O)OCC(=O)NC2CCCCCCC2)cc1OC | 1.6% | -2.7% | 8.2µM* | -3.9% | ? | -6.2%
N#C/C(=C(/O)CCl)c1nc(-c2ccccc2)cs1 | ? | -0.8% | ? | ? | ? | ?
CCCC(=O)N1CCCC(c2noc(COc3ccccc3)n2)C1 (stereo unspecified) | / | / | / | / | / | 44.3%
COCCCn1c(=N)c(C(=O)NCC2CCCO2)cc2c(=O)n3cc(C)ccc3nc21 (stereo unspecified) | / | 2.8% | ? | / | i | -11.5%
O=[N+]([O-])c1cccc2nc3ccccc3c(NCCCn3ccnc3[N+](=O)[O-])c12 | ? | -6.9% | 0.731µM* | ? | i | -6.8%
CNC(=S)NNC(=O)c1csc(C(C)C)c1 | / | / | / | / | / | 1.7%
CN(c1ccccc1)S(=O)(=O)c1ccc(Cl)c(C(=O)Nc2ccc(-c3nc4ccccc4[nH]3)cc2)c1 | 11.0% | 11.2µM* | ? | ? | ? | -4.0%
SMILES | MCF10A rerep | PINK1 modulator | KB-V1 cytotox | SW480 rerep | KB-3-1 cytotox | 12-LOX inh
COc1ccc(NC(=O)c2c(NC(=O)c3cccc(C)c3)sc3c2CCC3)cc1 | / | 1.4% | i | / | i | -9.8%
COc1c(F)cc2[nH]c3c(c2c1F)CCNC3=O | -2.2% | -0.9% | ? | -20.5%[9.22 µM] | i | -13.3%
CC(C)c1ccc(NC(=O)C2CCN(C(=O)[C@@H]3Cc4ccccc4CN3)CC2)cc1 | ? | 1.2% | i | 18.4µM* | i | ?
CC(C)(C)n1cnc2cc(NCc3cccs3)ccc21 | 2.3% | 0.9% | ? | -2.5% | i | 24.1%
COc1ccc(S(=O)(=O)N2CCCCCC2)cc1C(=O)NCCOc1ccc(C)cc1 | 25.7% | -2.1% | 9.2µM* | 22.4% | i | -4.8%
O=C(CSc1nnc(-c2cccs2)o1)c1cccs1 | 3.66µM* | / | i | ? | i | 1.6%
O=C(c1cc(C2CC2)nc2onc(C3CCCN3)c12)N1CCOCC1 (stereo unspecified) | / | / | / | / | / | -2.5%[6.33 µM]
Cc1cccc(NC(=O)Cn2cccc2-c2nc(-c3ccc(F)cc3)no2)c1 | / | / | / | / | / | 13.6%
O=C(Nc1ccc(NC(=O)c2ccc([N+](=O)[O-])o2)cc1Cl)c1ccco1 | 9.2µM* | 1.3% | i | 2.06µM* | 18.4µM* | 3.5%
Cc1ccccc1COc1ccccc1C(=O)OCc1ccc(-c2ccccc2)cc1 | / | / | / | / | / | -4.9%
COc1ccc(-c2cc(C(=O)N3CCN(c4ccccc4)CC3)no2)cc1 | ? | 6.1% | 20.6µM*! | -6.0% | ? | 0.6%
C/C(=N\NC(=S)NCc1ccccc1)c1ccc(C(C)(C)C)cc1 | ? | 14.4% | 18.4µM* | 3.9% | i | 35.5µM*
COc1ccc(-c2noc(CN(C)S(=O)(=O)c3ccc(Cl)cc3)n2)cc1OC | 1.5% | -3.1%[38.3 µM] | 7.31µM* | -1.5% | ? | 12.8%
CCn1c2ccccc2c2cc(/C=N/NC(=O)c3ccc(O)cc3)ccc21 | ? | 0.3% | 20.6µM* | ? | ? | -2.4%
CCOc1ccccc1NC(=O)CSc1nc2nc(-c3cccs3)cc(C(F)(F)F)c2c(=O)[nH]1 | 16.4µM* | 3.1% | i | -4.4% | i | ?
CSc1nc(N)c2c(n1)NC1=C(C(=O)CC(C)(C)C1)C2c1ccc(F)cc1 (stereo unspecified) | / | / | / | / | / | -40.3%
COCCNC(=O)c1onc(CCl)c1C(=O)OC | 8.4% | 7.1% | i | ? | i | ?
O=C(CSc1nncn1-c1ccccc1F)NC1CCCCC1 | -1.9% | 0.8% | 20.6µM* | -3.4% | i | 8.5%
COc1cc(C2C(c3ccccc3)C(c3cc(OC)cc(=O)o3)C2c2ccccc2)oc(=O)c1 (stereo unspecified) | ? | 0.0% | 6.51µM* | 6.4% | i | 7.0%
